# Screening data (PubChem BioAssay)
# In the library only some 1.5% were active in any assay of this set; here they are far more common.
# Mac1 fbg enh: increases human CD11b/CD18 adhesion to fibrinogen. P05107+P11215. K562 CD11b/CD18 adhesion to fibrinogen, ATPlite luminescence. activation, % at 10 µM. hit rate 0.07% among 93,000. AID 1499;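 active = 10 µM primary screen giving 50% or more activity, confirmed by 40% or more on retest at that dose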
# CD11b adhes inh: blocks human CD11b/CD18 adhesion to fibrinogen | P05107+P11215 | K562 CD11b/CD18 adhesion to fibrinogen, ATPlite luminescence; Mn2+ added to activate the integrin | inhibition, % at 10 µM | hit rate 0.54% among 93,000 | AID 1497;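 active = primary inhibition of 50% or more at 10 µM, then 40% or more on retest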
# PLAP activator: activators of human placental alkaline phosphatase; activation fold at 20 µM; hit rate 1.2% among 96,000; P05187; AID 696; purified PLAP enzyme, luminescent substrate read-out; stronger effect = higher value; in the data active = activation fold above about 2
# Target sequence (P05187 whole entry, looked up): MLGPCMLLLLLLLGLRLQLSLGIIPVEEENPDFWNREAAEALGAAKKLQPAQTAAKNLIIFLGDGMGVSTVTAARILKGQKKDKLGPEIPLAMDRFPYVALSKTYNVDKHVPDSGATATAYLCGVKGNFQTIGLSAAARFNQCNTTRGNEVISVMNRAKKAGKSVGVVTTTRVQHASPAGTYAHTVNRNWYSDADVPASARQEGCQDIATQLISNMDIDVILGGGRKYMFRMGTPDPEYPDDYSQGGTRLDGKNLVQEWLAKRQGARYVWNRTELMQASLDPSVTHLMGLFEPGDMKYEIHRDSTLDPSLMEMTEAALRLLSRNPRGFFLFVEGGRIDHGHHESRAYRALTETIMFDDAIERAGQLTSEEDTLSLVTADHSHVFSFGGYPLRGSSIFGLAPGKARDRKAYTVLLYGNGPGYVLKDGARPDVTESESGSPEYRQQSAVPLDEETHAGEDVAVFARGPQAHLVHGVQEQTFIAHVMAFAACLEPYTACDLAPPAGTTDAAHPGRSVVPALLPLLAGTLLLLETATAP
# HePTP inhibitor: inhibitors of human HePTP phosphatase; P35236; recombinant HePTP phosphatase activity, OD absorbance; inhibition, % at 20 µM; hit rate 0.64% among 110,000; AID 521; in the data active = inhibition above about 50%;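 note: plate controls were vehicle for no effect and reference inhibitor for full effect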
# * = called active by the depositor; . = no result given.
SMILES,Mac1 fbg enh,CD11b adhes inh,PLAP activator,HePTP inhibitor
Cc1ccc(NC(=O)CN2C(=O)S/C(=C/c3ccc(-c4cc(C(=O)O)ccc4C)o3)C2=O)cc1C,61.2*,39.2,1.5,.
N#C/C(=C/c1ccsc1)C(=O)Nc1cccc(Br)c1,.,.,.,1.0
CN1CCN(C(c2ccc(F)cc2)c2nnnn2Cc2cccs2)CC1 (centres undefined),0.3,-6.3,1.6,3.4
O=C1C=CC(=O)c2c1c(-c1ccccc1)nn2-c1ccccc1,.,.,.,70.7*
CCCCn1c(SCC(=O)NCc2ccco2)nc2c(sc3ccccc32)c1=O,12.4,53.7*,1,.
Cc1ccc(C2OC3(C(=O)c4ccccc4C3=O)C3C(=O)N(c4ccc(C(C)C)cc4)C(=O)C23)cc1 (centres undefined),.,.,.,-1.2
O=c1oc2c3c4c(cc2c(C(F)(F)F)c1CCN1CCOCC1)CCCN4CCC3,4.4,-23.1,1.3,3.7
COc1cc(/C=C2\C(=O)NC(=S)N(c3ccc(C(C)C)cc3)C2=O)ccc1O,.,.,.,11.4
Cc1cc(C)nc(SCC(=O)Nc2ccccc2C(=O)O)n1,.,.,.,5.0
Oc1cccc(C=NC2CCCCC2)c1,.,.,.,63.9*
O=c1c2[nH]c3ccccc3c2ncn1CCC1=CCCCC1,0.1,-6.7,0.9,5.3
Cc1cc(NC(=O)c2c(F)cccc2Cl)n(-c2nc3ccccc3[nH]2)n1,-6.9,6.2,2.6*,.
CC(=O)Nc1cccc(NC(=O)c2cc(-c3cccnc3)nc3ccc(Br)cc23)c1,52.6*,8.2,1.2,.
CN(C)c1ccc(/C=C/C(=O)C2C(=O)CCC2=O)cc1,.,.,.,11.3
Cc1ccc(Cl)cc1N1CCN(C(=O)c2cc3c(=O)n(C)c4ccccc4c3n2C)CC1,-6.6,85.6*,1.6,13.3
CC(C)c1cc(=O)oc2c3c4c(cc12)CCCN4CCC3,-1.1,-8.1,2*,6.0
Nn1cnc2c(c1=O)C1(CCCC1)Cc1ccccc1-2,.,.,.,-1.1
CC(C)c1ccc(N2C(=O)NC(=O)/C(=C/c3ccc(I)o3)C2=O)cc1,.,.,.,32.1
CC(C)N1CC(O)=C(c2nc3ccccc3[nH]2)C1=N,-4.5,6.7,2.5*,3.2
FC(F)(F)c1cnc(Oc2ccc(-c3nnco3)cc2)c(Cl)c1,-0.8,-2.0,1.1,2.6
CCCCn1c(CN2CCN(c3ccccc3)CC2)nc2c1c(=O)n(C)c(=O)n2C,-2.5,65.1*,1.5,7.2
Cc1ccc(N2C(=O)c3n[nH]c(C)c3C2c2cccnc2)cc1 (centres undefined),-5.7,-12.2,2.1*,9.5
O=C(CSc1nc2c(sc3ccccc32)c(=O)n1CCc1ccccc1)NCc1ccco1,1.7,15.5,1.1,.
c1ccc(-c2n[nH]c(-c3ccccn3)n2)cc1,-3.0,9.8,2.2*,.
Cc1ccc(NCc2nnc(SCCN3CCCCC3)n2CC2CCCO2)cc1Cl (centres undefined),-1.6,2.1,2*,9.8
SMILES,Mac1 fbg enh,CD11b adhes inh,PLAP activator,HePTP inhibitor
CC(C)Oc1ccccc1NC(=O)CSCC(=O)Nc1ccc2ccccc2c1,.,.,.,4.2
Cc1cccc(N2C(=O)CN=C2Nc2nc(C)cc(C)n2)c1,-1.1,1.9,2.6*,.
COc1ccccc1N1C(=O)c2ccc(OC)c(OC)c2C1=O,.,.,.,-14.0
Cc1ccc2c(C)nc(Nc3nc(CSc4nc5ccccc5[nH]4)cc(=O)[nH]3)nc2c1,.,.,2.2*,.
O=C(Nc1ccccc1Cl)c1ccccc1C(F)(F)F,.,.,.,103.5*
Cc1nc(NS(=O)(=O)c2cccs2)c2c3c(sc2n1)CCC3,0.2,5.2,1.5,0.9
CCc1ccc(OCC(=O)NC(NC(=S)Nc2ccc(C)cc2C)C(Cl)(Cl)Cl)cc1 (centres undefined),50.0*,-3.8,1,.
COC(=O)C1=C(C)NC2=C(C(=O)CCC2)C1c1ccc(OCc2ccc(Cl)cc2)c([N+](=O)[O-])c1 (centres undefined),.,.,.,-5.0
CCc1ccc(S(=O)(=O)N=Nc2c(O)[nH]c3ccccc23)cc1,.,.,.,0.7
Cc1ccc(NC(=O)c2ccc(-c3cc(Cl)ccc3Cl)o2)c([N+](=O)[O-])c1,.,.,.,-2.3
Clc1ccc(OCCSCc2nc3ccccc3[nH]2)cc1,-11.9,76.1*,0.9,.
